Reference: PubChem BioAssay (Tox21)
Results filed as inconclusive are left out. Where a call stands in place of a potency, no number is given. Activity calls are given as the source filed them. Unless noted, the call rests on the fitted dose curve; in most records, active means well fitted curve in the direction sought with a large enough effect in the repeat runs; inconclusive means weak or mixed curves; inactive means no such curve, though single readings can be large; an effect the other way counts as inactive or inconclusive.

Key:
[1] = qHTS assay to identify aromatase inhibitors - cell viability counter screen (AID 743084); conditions: MCF-7 aro ERE viability, CellTiter-Fluor, 24 h; series mostly up to 70.3 µM;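 further: cells stimulated with testosterone during compound exposure; nearly all actives have a fitted effect of over 55% in size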; further: potency means the concentration at half of the fitted maximal effect
[2] = target: Aryl hydrocarbon receptor (Homo sapiens) (UniProt P35869); assay: qHTS assay to identify small molecule that activate the aryl hydrocarbon receptor (AhR) signaling pathway (AID 743085); conditions: HepG2 AhR-luc (HG2L7.5c1), luciferase, 24 h; series mostly up to 70.3 µM; further: nearly all actives have a fitted effect of over 15% in size; further: potency means the concentration at half of the fitted maximal effect;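 on activation: HG2L7.5c1 human HepG2 liver cells with stably integrated DRE-driven firefly reporter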
How it was run: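 Steps: seed HepG2-AhR-luc cells; allow 5 h at 37C; pin-transfer test compound or vehicle; incubate 24 h at 37C; add viability dye (30 min, 37C) and read fluorescence; add luciferase substrate (30 min, RT) and read luminescence.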

[3] = qHTS assay to identify small molecule that activate the aryl hydrocarbon receptor (AhR) signaling pathway - cell viability counter screen (AID 743086); conditions: HepG2-AhR-luc viability, CellTiter-Fluor, 24 h; series mostly up to 70.3 µM;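 further: HepG2 liver cells carrying the AhR DRE luciferase reporter; nearly all actives have a fitted effect of over 45% in size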
How it was run: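 HepG2-AhR-luc (HG2L7.5c1) cells, 4000/well, treated 24 h at 37 C with compound; viability measured as CellTiter-Fluor fluorescence after 30 min in the same wells as the luciferase read.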

[4] = qHTS assay to identify small molecule antagonists of the peroxisome proliferator-activated receptor gamma (PPARg) signaling pathway - cell viability counter screen (AID 743194); conditions: PPARg-bla HEK293H viability, CellTiter-Glo luminescence, 17 h; Potency: co-treated with 50 nM rosiglitazone; series mostly up to 62.6 µM; further: nearly all actives have a fitted effect of over 55% in size; further: potency means the concentration at half of the fitted maximal effect
How it was run: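 Cytotoxicity counter screen in PPARg-bla HEK293H cells, same wells as reporter assay. Compounds plus 50 nM rosiglitazone (final) for 17 h at 37 C, then viability read by CellTiter-Glo luminescence.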

[5] = qHTS assay for small molecule agonists of the antioxidant response element (ARE) signaling pathway - cell viability counter screen (AID 743203; calls by dose curve; further: nearly all actives have a fitted effect of over 55% in size); conditions: ARE-bla HepG2 viability, CellTiter-Glo luminescence, 16 h; series mostly up to 73.3 µM
How it was run: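 Cytotoxicity was tested in parallel with the ARE reporter screen. ARE-bla HepG2 cells were exposed to compounds for 16 hrs, and viability was taken from CellTiter-Glo luminescence.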

[6] = qHTS assay for small molecule activators of the heat shock response signaling pathway - cell viability counter screen (AID 743209); conditions: HSE-bla HeLa viability, CellTiter-Glo luminescence, 5 h; series mostly up to 62.6 µM; further: nearly all actives have a fitted effect of over 50% in size; further: potency means the concentration at half of the fitted maximal effect
How it was run: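 Cytotoxicity counter screen run in parallel with the HSE beta-lactamase reporter, using the same wells. HeLa HSE-bla cells received compound for 5 h at 37 C; ATP-based CellTiter-Glo luminescence was measured after 30 min at room temperature.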

[7] = qHTS assay for small molecule activators of the heat shock response signaling pathway (AID 743210; active means well fitted activation curve with a large enough effect in the signal ratio in the repeat runs, with a control signal flat, not every such curve was filed as active; the % refers to the signal ratio;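 further: HeLa cells with beta-lactamase reporter driven by heat shock elements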); conditions: HeLa HSE-bla reporter, beta-lactamase ratio, 5 h; series mostly up to 62.6 µM
How it was run: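 Beta-lactamase reporter read-out: FRET substrate fluorescence after 2.5 h at RT, following 5 h compound treatment at 37 C of HeLa cells carrying HSE-driven bla reporter; quantitative HTS format.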

[8] = target: Peroxisome proliferator-activated receptor gamma (Homo sapiens) (UniProt P37231); assay: qHTS assay to identify small molecule agonists of the peroxisome proliferator-activated receptor gamma (PPARg) signaling pathway (AID 743094; active means well fitted activation curve with a large enough effect in the signal ratio in the repeat runs, not every such curve was filed as active; the % refers to the signal ratio); conditions: HEK293H PPARg-UAS-bla, beta-lactamase FRET ratio, 17 h; series mostly up to 57 µM
How it was run: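 Cells from the PPARg UAS-bla HEK293H line are plated and incubated 5 h at 37C. Compounds in DMSO are pinned in and left 17 h at 37C. LiveBLAzer B/G substrate is then added for 1 h at room temperature before fluorescence is measured.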

[9] = target: Peroxisome proliferator-activated receptor gamma (Homo sapiens) (UniProt P37231); assay: qHTS assay to identify small molecule antagonists of the peroxisome proliferator-activated receptor gamma (PPARg) signaling pathway (AID 743191; calls by dose curve; further: nearly all actives have a fitted effect of over 30% in size); conditions: HEK293H PPARg-UAS-bla, beta-lactamase ratio, antagonist, 17 h; series mostly up to 62.6 µM
How it was run: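 GeneBLAzer PPARg UAS-bla HEK293H cells, 5 h post-plating, exposed to compounds 17 h at 37C. LiveBLAzer B/G FRET substrate added for 1 h at room temperature; beta-lactamase reporter read by fluorescence intensity.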

[10] = qHTS assay for small molecule agonists of the antioxidant response element (ARE) signaling pathway (AID 743202; active means well fitted activation curve with a large enough effect in the signal ratio in the repeat runs, not every such curve was filed as active; the % refers to the signal ratio; further: potency means the concentration at half of the fitted maximal effect); conditions: HepG2 ARE-bla reporter, beta-lactamase FRET, 16 h; series mostly up to 73.3 µM
How it was run: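 HepG2 ARE-bla reporter line, 2,000 cells/well; 5 h preincubation 37 C/5% CO2; compound (DMSO) 16 h 37 C; B/G FRET substrate 2 h RT; fluorescence intensity.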

Sequence of Peroxisome proliferator-activated receptor gamma (Homo sapiens) (P37231 whole entry, looked up): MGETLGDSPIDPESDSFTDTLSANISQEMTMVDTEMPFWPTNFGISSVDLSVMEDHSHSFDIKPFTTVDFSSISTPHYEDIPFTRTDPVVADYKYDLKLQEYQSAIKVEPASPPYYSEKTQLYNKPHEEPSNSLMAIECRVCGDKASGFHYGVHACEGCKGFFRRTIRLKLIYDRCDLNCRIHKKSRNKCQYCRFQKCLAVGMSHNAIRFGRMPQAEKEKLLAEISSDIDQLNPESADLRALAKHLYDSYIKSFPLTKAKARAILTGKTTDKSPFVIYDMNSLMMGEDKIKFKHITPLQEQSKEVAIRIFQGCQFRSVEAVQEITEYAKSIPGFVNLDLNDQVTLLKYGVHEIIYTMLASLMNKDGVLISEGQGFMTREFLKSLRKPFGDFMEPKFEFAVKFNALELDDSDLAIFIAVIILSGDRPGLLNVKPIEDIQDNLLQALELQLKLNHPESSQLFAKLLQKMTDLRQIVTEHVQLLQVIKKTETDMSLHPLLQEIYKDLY
Sequence of Aryl hydrocarbon receptor (Homo sapiens) (P35869 whole entry, looked up): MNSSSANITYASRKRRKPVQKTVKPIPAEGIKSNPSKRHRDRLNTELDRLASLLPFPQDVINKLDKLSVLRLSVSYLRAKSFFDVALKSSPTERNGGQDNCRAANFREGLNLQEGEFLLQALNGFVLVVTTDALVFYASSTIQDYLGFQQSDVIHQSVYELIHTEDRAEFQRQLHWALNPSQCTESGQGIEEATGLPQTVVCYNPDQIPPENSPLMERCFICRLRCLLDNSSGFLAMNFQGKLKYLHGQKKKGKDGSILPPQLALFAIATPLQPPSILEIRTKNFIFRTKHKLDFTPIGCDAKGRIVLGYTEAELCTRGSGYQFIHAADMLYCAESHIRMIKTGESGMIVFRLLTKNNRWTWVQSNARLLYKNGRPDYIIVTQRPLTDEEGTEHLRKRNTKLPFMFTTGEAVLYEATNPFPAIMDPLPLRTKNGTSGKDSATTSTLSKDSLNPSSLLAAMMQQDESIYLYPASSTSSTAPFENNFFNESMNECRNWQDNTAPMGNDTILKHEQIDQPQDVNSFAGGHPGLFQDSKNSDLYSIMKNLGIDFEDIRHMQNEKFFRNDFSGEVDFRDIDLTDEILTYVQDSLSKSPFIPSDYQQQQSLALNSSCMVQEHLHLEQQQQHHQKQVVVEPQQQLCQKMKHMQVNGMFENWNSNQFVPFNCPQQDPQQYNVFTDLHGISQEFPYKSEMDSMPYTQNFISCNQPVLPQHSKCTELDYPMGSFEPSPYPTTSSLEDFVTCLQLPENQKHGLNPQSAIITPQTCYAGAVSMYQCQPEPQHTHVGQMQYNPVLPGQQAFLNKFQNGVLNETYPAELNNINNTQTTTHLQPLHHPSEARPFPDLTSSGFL

Row | SMILES | Potency [1] | Potency [2] | outcome [3] | Potency [4] | Potency [5] | Potency [6] | outcome [7] | outcome [8] | Potency [9] | Potency [10]
1 | CC1(C)COP(Oc2ccccc2)OC1 | inactive | inactive | inactive | inactive | inactive | inactive | inactive | – | – | –
2 | CNC(=O)Oc1ccccc1C1OCCO1 | inactive | – | inactive | inactive | inactive | – | – | inactive | inactive | inactive
3 | O=C(CCCN1CCC(n2c(=O)[nH]c3ccccc32)CC1)c1ccc(F)cc1 | inactive | – | inactive | inactive | inactive | inactive | inactive | inactive | – | –
4 | CCC(C)n1c(=O)[nH]c(C)c(Br)c1=O (stereo unspecified) | inactive | – | inactive | inactive | inactive | inactive | – | – | inactive | inactive
5 | OC(c1ccc(F)cc1)(c1cncnc1)c1ccccc1Cl (stereo unspecified) | inactive | – | inactive | inactive | inactive | inactive | – | inactive | – | –
6 | COP(N)(=S)Oc1ccccc1C(=O)OC(C)C (stereo unspecified) | inactive | – | inactive | inactive | inactive | inactive | inactive | – | inactive | inactive
7 | BrCCCCCCBr | inactive | – | inactive | inactive | inactive | inactive | inactive | inactive | inactive | –
8 | CCOP(=S)(OCC)SCSP(=S)(OCC)OCC | inactive | – | inactive | inactive | inactive | inactive | inactive | inactive | inactive | –
9 | C(CCOCC1CO1)COCC1CO1 (stereo unspecified) | inactive | inactive | inactive | – | inactive | inactive | – | – | – | –
10 | C[N+](C)=CCl | inactive | – | inactive | inactive | inactive | inactive | inactive | – | inactive | inactive
11 | O=C(Nc1ccccc1)N(Cc1ccc(Cl)cc1)C1CCCC1 | inactive | 54.5 µM (active) | – | 21.9 µM (active) | – | inactive | inactive | – | – | –
12 | CC(CC(C#N)(c1ccccc1)c1ccccc1)N(C)C (stereo unspecified) | inactive | inactive | – | inactive | inactive | inactive | – | – | – | –
13 | CCOP(=S)(OCC)Oc1cc(-c2ccccc2)on1 | inactive | – | inactive | – | inactive | inactive | inactive | – | inactive | inactive
14 | CC1=C(C(=O)Nc2ccccc2)S(=O)(=O)CCO1 | 30.6 µM (active) | inactive | inactive | – | inactive | inactive | – | – | – | 1.93 µM (active)
15 | Cc1ncc2n1-c1ccc(Cl)cc1C(c1ccccc1F)=NC2 | inactive | – | inactive | inactive | inactive | inactive | – | – | inactive | –
16 | O=[N+]([O-])c1ccc2c3c(cccc13)CC2 | inactive | – | inactive | inactive | inactive | inactive | – | inactive | inactive | –

Row | SMILES | Potency [1] | Potency [2] | outcome [3] | Potency [4] | Potency [5] | Potency [6] | outcome [7] | outcome [8] | Potency [9] | Potency [10]
17 | CCCCOC(=O)c1ccccc1C(=O)O | inactive | – | inactive | inactive | inactive | inactive | inactive | – | inactive | inactive
18 | c1cc[c]([Hg][c]2ccccc2)cc1 | inactive | – | inactive | – | – | inactive | inactive | inactive | – | –
19 | CC1=NNC(=O)N(/N=C/c2cccnc2)C1 | inactive | – | inactive | inactive | inactive | inactive | inactive | inactive | – | inactive
20 | Cc1ccccc1CO[C@@H]1C[C@@]2(C(C)C)CC[C@]1(C)O2 | inactive | – | inactive | inactive | inactive | inactive | inactive | inactive | inactive | inactive
21 | CCCSP(=O)(OCC)Oc1ccc(Br)cc1Cl (stereo unspecified) | inactive | – | inactive | – | inactive | inactive | inactive | inactive | – | –
22 | COc1cc(OC)nc(Sc2cccc(Cl)c2C(=O)O)n1 | inactive | – | inactive | inactive | inactive | inactive | – | inactive | inactive | inactive
23 | COc1cc(OC)nc(NC(=O)NS(=O)(=O)c2ncccc2OCC(F)(F)F)n1 | inactive | – | inactive | inactive | inactive | inactive | inactive | inactive | inactive | inactive
24 | C=C(C)[C@@H]1CC=C(C=O)CC1 | inactive | – | inactive | inactive | inactive | inactive | inactive | inactive | – | –
25 | CCN(CC)C(=O)[C@@H]1C=C2c3cccc4[nH]cc(c34)C[C@H]2N(C)C1 | inactive | – | inactive | inactive | inactive | inactive | inactive | – | – | –
26 | CC(C)(C)OC(=O)c1ncn2c1[C@@H]1CCCN1C(=O)c1c(Br)cccc1-2 | inactive | – | inactive | inactive | inactive | inactive | inactive | – | inactive | –
27 | COc1cc(C[C@@H](C)N)c(OC)cc1C | inactive | – | inactive | inactive | inactive | inactive | inactive | inactive | inactive | –
28 | N#CC(CCc1ccc(Cl)cc1)(Cn1cncn1)c1ccccc1 (stereo unspecified) | inactive | inactive | – | inactive | inactive | inactive | – | – | – | inactive
29 | Nc1cc(Cl)ccc1O | inactive | 29.6 µM (active) | inactive | – | inactive | inactive | inactive | – | – | –
30 | CCCCOP(=O)(O)OCCCC | inactive | – | inactive | inactive | inactive | inactive | inactive | inactive | – | inactive
31 | CCOC(=O)/C=C(C)/C=C/C[C@@H](C)CCCC(C)C | inactive | – | inactive | – | – | 38.9 µM (active) | – | – | – | –
